Data on 15 compounds can be found in PubChem BioAssay (NCI).

Some test systems named below: T-47D breast; BT-549 breast; MDA-MB-435 melanoma; SW-620 colon; MCF7 breast; HCT-116 colon; HCC-2998 colon; KM12 colon.
Common to all, as to assay: NCI-60 one-dose screen, 48 h (100 = growth as untreated, 0 = no growth, -100 = all killed)
Holding throughout (settings): 10 µM unless noted

Each structure is given as a SMILES string. About 83,000 compounds went through this panel and 20% of them were active in at least one assay; those are over-represented in the sample as a whole.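 Step 1: grow cells in 96-well plates. Step 2: add test compound at a single concentration. Step 3: incubate 48 h. Step 4: record percent growth.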 Unmarked numbers belong to inactive results. The source made the active and inactive calls. How the source made its calls: active means growth percent below 10; inactive means the rest.

On to `CCN(CC)CCCCCNc1cc(OC(=O)c2ccccc2)cc2cccnc12`, for which the growth was 76.6% with T-47D breast; 97.2% in the assay with BT-549 breast; 53.6% with MDA-MB-435 melanoma; 80.8% with SW-620 colon; 134% with MCF7 breast; 44.5% in the assay on HCT-116 colon. Also, the growth in the assay on HCC-2998 colon is 104%; with KM12 colon, 81.3%.

On to `COc1ccc(C(=O)c2ccc(C)cc2)c(OC)c1OC`, for which the growth is 90% in the assay with T-47D breast; 86.7% in the assay on BT-549 breast; -25.2% (active) with MDA-MB-435 melanoma; 33.6% with SW-620 colon; 72.2% in the assay on MCF7 breast; 58.4% in the assay with HCT-116 colon. For the same compound, the growth in the assay with HCC-2998 colon was 75.9%; in the assay on KM12 colon, 47.2%.

As for `Cc1cc(C)n(Cc2cc(C(C)(C)C)cc(C(C)(C)C)c2)c(=O)c1C#N`, the growth is 79.3% with T-47D breast; 88.5% in the assay with BT-549 breast; 102% in the assay with MDA-MB-435 melanoma; 101% with SW-620 colon; 88.4% in the assay on MCF7 breast; 79.3% in the assay on HCT-116 colon. For the same compound, the growth was 116% with HCC-2998 colon and 97.5% with KM12 colon.

With `CCSc1sc(-c2ccc(C)cc2)nc1[P+](c1ccccc1)(c1ccccc1)c1ccccc1`, the growth in the assay on T-47D breast is -22% (active); in the assay with BT-549 breast, -19.1% (active); in the assay with MDA-MB-435 melanoma it was -26.8% (active); in the assay on SW-620 colon, 4.99% (active); with MCF7 breast, -4.84% (active); in the assay on HCT-116 colon, -20.9% (active). The growth in the assay with HCC-2998 colon was -23.1% (active); with KM12 colon, -63.2% (active).

As for `CCC(CC)C(=O)OC(C)COc1ccc(C(C)(C)C)cc1` (stereo not given), the growth is 113% with T-47D breast; 109% in the assay with BT-549 breast; 105% in the assay on MDA-MB-435 melanoma; 106% in the assay with SW-620 colon; 101% in the assay with MCF7 breast; 90.7% with HCT-116 colon. Moreover, the growth is 101% in the assay with HCC-2998 colon and 102% with KM12 colon.

Regarding `Nc1ccccc1NC(=O)c1ccc(CN2CCC/C(=C\c3ccccn3)C2=O)cc1`, the growth in the assay on T-47D breast was 8.73% (active); with BT-549 breast, 52.9%; with MDA-MB-435 melanoma it was -42.7% (active); in the assay on SW-620 colon, 12.3%; with MCF7 breast, 6.01% (active); in the assay with HCT-116 colon it was 5.7% (active). Further, the growth was 31.5% in the assay on HCC-2998 colon and 25.2% in the assay on KM12 colon.

With `C#CCn1c2c(c3ccccc31)C[C@]1(C)[C@H]3CC[C@@H]4[C@@H]5C(=CCC[C@H]5C(=C)C)CC[C@@]4(C)[C@]3(C)CC[C@H]1C2(C)C`, the growth in the assay with T-47D breast is 106%; with BT-549 breast, 100%; in the assay with MDA-MB-435 melanoma, 102%; in the assay on SW-620 colon, 98.2%; in the assay with MCF7 breast it was 95.7%; in the assay with HCT-116 colon, 101%. Moreover, the growth in the assay with HCC-2998 colon and in the assay on KM12 colon was 102% in each case.

With `O=c1c(CNc2ccc(S(=O)(=O)Nc3nccs3)cc2)coc2ccccc12`, the growth is 94.3% in the assay with T-47D breast; 99.5% in the assay on BT-549 breast; 112% with MDA-MB-435 melanoma; 101% in the assay on SW-620 colon; 110% with MCF7 breast; 100% in the assay on HCT-116 colon. The figures for the growth in the assay on HCC-2998 colon and in the assay with KM12 colon were 105% and 111%, respectively.

On to `CN1CCN(CCOc2ccc(-c3cnc4c(-c5ccccc5F)cnn4c3)cc2)CC1`, for which the growth with T-47D breast is 23%; in the assay with BT-549 breast, 69.9%; with MDA-MB-435 melanoma it was -29.2% (active); with SW-620 colon it was -73.8% (active); with MCF7 breast, 19.2%; in the assay on HCT-116 colon, 3.73% (active). For the same compound, the results for the growth in the assay with HCC-2998 colon and with KM12 colon were 22.4% and 9.44% (active), respectively.

In the case of `Brc1ccc2c(c1)c(-c1nc(-c3c[nH]c4ncccc34)cs1)cn2CCCN1CCCCC1`, the growth with T-47D breast is 45%; in the assay with BT-549 breast, 72.8%; in the assay with MDA-MB-435 melanoma, -84% (active); with SW-620 colon it was -63.5% (active); in the assay on MCF7 breast, -68.1% (active); in the assay with HCT-116 colon, -62.7% (active). Moreover, the values for the growth in the assay on HCC-2998 colon and in the assay with KM12 colon were 34.8% and 14.5%, respectively.

As for `O=C1CCC/C=C\C[C@H]2C=C(Cl)C(=O)/C2=C/C[C@H](CCCCC(F)(F)F)OC(=O)CCC/C=C\C[C@H]2C=C(Cl)C(=O)/C2=C/C[C@H](CCCCC(F)(F)F)O1`, the growth was -7.29% [7.5 µM] (active) in the assay on T-47D breast; -43.8% [7.5 µM] (active) in the assay with BT-549 breast; -14.3% [7.5 µM] (active) in the assay with MDA-MB-435 melanoma; -30.8% [7.5 µM] (active) with SW-620 colon; -38.9% [7.5 µM] (active) in the assay with MCF7 breast; -93.4% [7.5 µM] (active) in the assay with HCT-116 colon. The values for the growth in the assay with HCC-2998 colon and with KM12 colon were -54.7% [7.5 µM] (active) and -60.3% [7.5 µM] (active), respectively.

As for `Cc1oc(-c2ccccc2Cl)cc1C(=O)Nc1ccc(S(N)(=O)=O)cc1`, the growth in the assay with T-47D breast was 83.2%; with BT-549 breast, 104%; in the assay with MDA-MB-435 melanoma, 102%; with SW-620 colon, 108%; in the assay with MCF7 breast, 92.7%; in the assay with HCT-116 colon it was 102%. Also, the growth in the assay with HCC-2998 colon was 103%; with KM12 colon it was 101%.

`Cc1[c-]onc1C.Cc1[c-]onc1C.[Ag].[Ag].[NH-]S(=O)(=O)c1ccc(N=Nc2cc(N=Nc3ccc(S([NH-])(=O)=O)cc3)c3c(NC(=O)C(Cl)Cl)cccc3c2OC(=O)C(Cl)Cl)cc1`: the growth in the assay on T-47D breast is -11.9% (active); with BT-549 breast, 94.6%; with MDA-MB-435 melanoma it was 74.3%; in the assay with SW-620 colon, 58.1%; in the assay with MCF7 breast, 35.7%; in the assay on HCT-116 colon it was 71.9%. Also, the growth is 107% in the assay on HCC-2998 colon and 71.5% in the assay on KM12 colon.

Regarding `CCCCN1CCCCn2c1nc1c2c(=O)n(C)c(=O)n1C`, the growth with T-47D breast was 107%; with BT-549 breast it was 108%; in the assay on MDA-MB-435 melanoma, 107%; in the assay with SW-620 colon, 102%; in the assay with MCF7 breast, 103%; in the assay on HCT-116 colon, 104%. For the same compound, the growth in the assay with HCC-2998 colon was 95.9%; in the assay with KM12 colon it was 101%.

Take `Cn1cc(-c2csc(-c3c[nH]c4ccccc34)n2)c2cccnc21`: the growth is 27.2% in the assay on T-47D breast; 49.6% in the assay with BT-549 breast; -13.9% (active) in the assay on MDA-MB-435 melanoma; 29.6% in the assay on SW-620 colon; 13.6% in the assay on MCF7 breast; 30.5% with HCT-116 colon. For the same compound, the growth was 33.2% in the assay with HCC-2998 colon and 32.5% in the assay with KM12 colon.
